Source: PubChem (National Center for Advancing Translational Sciences (NCATS))
Nrf2 block: Nrf2 qHTS screen for inhibitors; A549 ARE-Fluc reporter, luciferase luminescence, 18-24 h; Potency, µM (titrated, usually from 46 µM), without a hit: top-dose activity change, negative = inhibition, usual class: inhibitors; hit rate 2.1% among 360,000; AID 504444, 2011; further: potency means the concentration at half of the fitted maximal effect; on the % scale 0 is the no-effect control and ±100 the full control effect; nearly all actives have a fitted effect of over 60% in size
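Concentration-response testing used A549 ARE_Fluc cells at 5000 cells/well. Following an 18-24 h compound incubation, viability was read by fluorescence (Ex 405/Em 525) and luciferase output by luminescence.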
Nrf2 ARE act: qHTS of Nrf2 Activators. AID 624171, 2012. AREc32 ARE-luciferase reporter (MCF7-derived line), luminescence, 24 h. Potency, µM (series often up to 46.1 µM), for inactives: at the top dose activation, actives largely listed as activators. hit rate 0.31% among 410,000; further: potency means the concentration at half of the fitted maximal effect; % of control where 0% means no effect; nearly all actives have a fitted effect of over 65% in size
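Nrf2 activation is followed as ARE-luciferase induction in the AREc32 line after one day of compound treatment; luminescence is read with Steady-Glo.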
12-LOX inh: Primary qHTS assay for inhibitors of human arachidonate 12S-lipoxygenase (ALOX12): Round 2; Potency, µM (series often up to 108 µM), for the others: top-dose activity change, negative = inhibition, hits mostly inhibitors; Polyunsaturated fatty acid lipoxygenase ALOX12 (Homo sapiens), P18054; purified 12hLO, xylenol orange hydroperoxide absorbance; hit rate 1.1% among 580,000; further: potency means the concentration at half of the fitted maximal effect; on the % scale 0 is the no-effect control and ±100 the full control effect
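Hydroperoxide product was detected by ferrous iron/xylenol orange as the 573 to 405 nm absorbance ratio. Arachidonic acid at 40 uM (final) was turned over for 30 min at room temperature by 150 nM human 12hLO, pH 7.0 Hepes buffer, after 15 min compound preincubation.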
ERG-DNA inh: qHTS for Small Molecule Inhibitors of the ERG Ets/DNA interaction; Transcriptional regulator ERG (Homo sapiens), P11308; fluorescence polarization, His-ERG Ets domain / labelled DNA; Potency, µM (highest dose often 76.9 µM), without a hit: at the top dose FP activity, negative = inhibition, most hits filed as inhibitors; hit rate 0.028% among 370,000; AID 624246, 2012; active means well fitted inhibition curve with a large enough effect in the polarisation, with a control signal flat; inconclusive means small, poorly fitted or top-dose-only effect, or effect the other way, or a change in a side signal; inactive means no such curve, though single readings can be large or run the other way; the % refers to the polarisation;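 further: polarization taken with two DNA probes labelled with fluorescein and Texas red; potency means the concentration at half of the fitted maximal effect; % of control where 0% means no effect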
Target sequence (P11308 whole entry, looked up, the tested form may be a part): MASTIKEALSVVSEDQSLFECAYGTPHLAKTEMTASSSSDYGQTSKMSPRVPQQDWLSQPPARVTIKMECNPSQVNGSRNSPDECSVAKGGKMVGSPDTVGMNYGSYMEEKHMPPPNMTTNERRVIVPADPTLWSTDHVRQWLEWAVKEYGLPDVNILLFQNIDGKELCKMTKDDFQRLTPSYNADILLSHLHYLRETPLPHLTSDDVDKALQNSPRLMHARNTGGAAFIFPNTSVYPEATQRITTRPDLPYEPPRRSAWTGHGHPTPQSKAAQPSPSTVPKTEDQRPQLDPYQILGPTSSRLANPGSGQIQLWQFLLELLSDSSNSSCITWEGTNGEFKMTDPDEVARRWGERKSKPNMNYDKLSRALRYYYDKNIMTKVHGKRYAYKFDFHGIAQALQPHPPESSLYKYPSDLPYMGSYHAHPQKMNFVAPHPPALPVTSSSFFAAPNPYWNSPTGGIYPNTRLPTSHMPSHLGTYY
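His-tagged ERG Ets domain (1 uM in the protein solution; 300mM KCl, 50mM Tris-HCl, 1mM EDTA, 1mM DTT, pH 7.5) received compound, then a probe mix of 5 nM fluorescein-DNA and 100nM Texas-615-DNA. Fluorescence polarization was read for both dyes.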
LDHA inh: qHTS assay for inhibitors of human lactate dehydrogenase. L-lactate dehydrogenase A chain (Homo sapiens), P00338. purified LDHA, NADH/diaphorase-resazurin fluorescence; hits give low values. activity change, % (values are at about 110 or 230 µM). hit rate 0.15% among 480,000. AID 1347041, 2019; in the data active means activity change below about -30%; inconclusive means mostly about -25% to -30%;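 further: plate controls were DMSO wells for no effect and wells without enzyme for full effect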
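Remaining NADH was detected by diaphorase (0.133 mg/mL) converting 37 µM resazurin to fluorescent resorufin, read at 0 and 20 minutes. The preceding 5-minute room-temperature reaction used 2 nM LDHA, 0.2 mM sodium pyruvate and 0.06 mM NADH at pH 7.4.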
A549 viability: Nrf2 qHTS screen for inhibitors: counterscreen for cytotoxicity | Potency, µM (highest dose often 46 µM), for the others: top-dose activity change, negative = cytotoxicity, actives largely listed as inhibitors | A549 ARE-Fluc cells, CellTiter-Fluor viability, 18-24 h | hit rate 0.16% among 390,000; further: potency means the concentration at half of the fitted maximal effect; on the % scale 0 is the no-effect control and ±100 the full control effect
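A549 ARE-Fluc cells in 5% FBS OPTI-MEM, 5000 cells/well, rested 2 h then exposed to compounds in concentration-response for 18-24 h at 37 °C. Viability by CellTiter-Fluor fluorescence (Ex 405/Em 525) after 30 min; luciferase luminescence (BugLite, 15 min, RT) read afterwards.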
The depositor's hits bear a star; ? = inconclusive; . = not tested or not shown. Only some compounds are listed: those with a hit (about 2.7% of all), similar ones and a draw of the others. Unless noted, the call rests on the fitted dose curve; in most records, active means well fitted curve in the direction sought with a large enough effect; inconclusive means small, poorly fitted or top-dose-only effect, or another doubt; inactive means no such curve, though single readings can be large; an effect the other way counts as inactive or inconclusive.

SMILES	Nrf2 block	Nrf2 ARE act	12-LOX inh	ERG-DNA inh	LDHA inh	A549 viability
COc1ccc2cnn(CC(=O)Nc3cccc(Cl)c3Cl)c(=O)c2c1OC	.	.	?	.	15.7	.
COc1cccc(SCC(=O)c2ccc3c(c2)CCC(=O)N3)c1	.	.	35.5µM*	.	6.4	.
Cc1ccc(NC(=O)/C(C#N)=C\c2ccccc2OC(F)F)c(C)c1	.	.	?	.	2.7	.
Cc1cccc(-c2nnc(-c3ccccc3)o2)c1	.	11.2µM*	-8.7%	-1.4%	-5.9	15.9%
Cn1c(COc2ccc(Cl)cc2)nnc1SCc1ncc(-c2ccccc2)o1	16.4µM*	2.2%	-20.4%	11.5%	2.8	-29.8%
Cc1cccc(NC(=O)N2CCC(CCNS(=O)(=O)c3c(C)cc(C)cc3C)CC2)c1	.	.	1.9%	.	-0.7	.
CNc1nc(-c2ccoc2)nc2ccccc12	.	.	35.5µM*	.	.	.
COCCCNC(=O)c1c[nH]c2ccc(S(=O)(=O)N3CCc4ccccc43)cc2c1=O	?	2.9%	-25.7%	-0.4%	2.5	?
O=C(Oc1ccc(=O)n(-c2ccccc2)n1)c1ccc(Cl)cc1	-8.8%	0.5%	-2.4%	5.7%	-9.3	-9.0%
O=C(NC1(O)C(=O)c2ccccc2C1=O)c1ccccc1	?	0.0%	31.6µM*	-5.4%	-0.3	-5.7%
N#CC1=C(N)Oc2c(O)cc3ccccc3c2C1c1ccsc1 (stereo not drawn)	-4.5%	2.4%	44.7µM*	0.7%	1.7	-0.9%
Cc1ccc(C)c(N2CCN(S(=O)(=O)c3ccc4c(c3)CCCN4C(=O)C3CCC3)CC2)c1	.	0.6%	-18.5%	-4.2%	5.3	11.1%
CCC(C)N=Cc1c(NCc2ccco2)nc2c(C)cccn2c1=O (stereo not drawn)	-4.6%	12.6µM*	0.6%	3.3%	-0.2	-5.0%
c1coc(-c2ccnc3nc(-n4cccc4)nn23)c1	8.2%	7.94µM*	-1.3%	-3.9%	-2.1	-1.3%
O=C1CCC2(CC1)NC(=O)N(c1ccccc1)N2	-2.2%	0.5%	?	1.2%	-1.3	5.3%
O=C(NCCc1cccs1)c1ccc(Cn2c(SCc3ccccc3)nc3cccnc32)cc1	?	1.1%	-20.0%	-1.0%	-4.4	-15.6%
CCn1c(-c2nn(C)c(C)c2Cl)n[nH]c1=S	?	0.4%	-16.2%	-3.8%	-17.5	-6.1%
Cc1nn(C)c(C)c1CC(=O)Nc1nc(C2CC2)cs1	.	.	8.0%	.	1.8	.
COc1ccc(N2CCN(C(c3cc(OC)ccc3OC)c3nnnn3Cc3ccco3)CC2)cc1 (stereo not drawn)	?	0.0%	22.4µM*	-3.1%	1.5	-10.5%
O=C(Nc1ccc(S(=O)(=O)NC2CCCCC2)cc1)c1ccc(Br)o1	14.6µM*	-0.1%	-13.4%	-4.6%	5.5	-12.6%
Cc1cc(C)cc(NC(=O)c2nc3ccccc3nc2N2CCN(C)CC2)c1	.	.	8.4%	.	5.5	.
COc1cccc(C(=O)N/N=C/c2ccc(Oc3ccc([N+](=O)[O-])cn3)c(OC)c2)c1	23.1µM*	-0.5%	?	5.1%	0.5	?
Cc1ccc(N/N=C/c2cccc(C(F)(F)F)c2)cc1Cl	.	.	3.55µM*	.	3.6	.
CCNC(=S)NCc1ccc(OC)c(OC)c1	-1.0%	2.5%	-0.4%	-10.3%	-6.5	-6.1%
O=C(Nc1cccs1)Nc1cccnc1Cl	-0.1%	11.2µM*	12.0%	3.0%	-6.3	2.0%
CSc1ccccc1OCc1cc(C(=O)N2CCc3c(Cl)cccc3C2)no1	9.2µM*	0.0%	-13.2%	1.9%	-3.3	3.4%
Cc1cc(C(=O)NC(C)c2cccc(OC(F)F)c2)sc1C (stereo not drawn)	.	.	60.8%	.	4.7	.
